Laboratory results taken from PubChem BioAssay AID1619 (SRMLSC, 2009).
The campaign covered roughly 220,000 compounds. About 830 (0.38%) were called active.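 Rule for the calls: active = compound inhibiting the enzyme by more than half at any dose during confirmatory dose-response retesting; inconclusive = strong single-dose inhibitors picked by rank but not retested; inactive = the rest.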 Only a sample is shown. Results with a measured potency or affinity are listed apart.

The molecules below were run against Leucine aminopeptidase (Plasmodium falciparum (isolate 3D7)) (UniProt Q8IL11) (assay: P. falciparum M17LAP inhibitors, primary screen, biochemical, fluorogenic H-Leu-NHMec substrate, 1536-well (AID 1619;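 note: plate controls were full reaction with DMSO carrier for no effect and no enzyme background for full effect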)). Settings: recombinant M17LAP, H-Leu-NHMec fluorogenic kinetic assay; at 30 µM; active compounds read high.
Leucine aminopeptidase (Plasmodium falciparum (isolate 3D7)), sequence (Q8IL11 whole entry, looked up): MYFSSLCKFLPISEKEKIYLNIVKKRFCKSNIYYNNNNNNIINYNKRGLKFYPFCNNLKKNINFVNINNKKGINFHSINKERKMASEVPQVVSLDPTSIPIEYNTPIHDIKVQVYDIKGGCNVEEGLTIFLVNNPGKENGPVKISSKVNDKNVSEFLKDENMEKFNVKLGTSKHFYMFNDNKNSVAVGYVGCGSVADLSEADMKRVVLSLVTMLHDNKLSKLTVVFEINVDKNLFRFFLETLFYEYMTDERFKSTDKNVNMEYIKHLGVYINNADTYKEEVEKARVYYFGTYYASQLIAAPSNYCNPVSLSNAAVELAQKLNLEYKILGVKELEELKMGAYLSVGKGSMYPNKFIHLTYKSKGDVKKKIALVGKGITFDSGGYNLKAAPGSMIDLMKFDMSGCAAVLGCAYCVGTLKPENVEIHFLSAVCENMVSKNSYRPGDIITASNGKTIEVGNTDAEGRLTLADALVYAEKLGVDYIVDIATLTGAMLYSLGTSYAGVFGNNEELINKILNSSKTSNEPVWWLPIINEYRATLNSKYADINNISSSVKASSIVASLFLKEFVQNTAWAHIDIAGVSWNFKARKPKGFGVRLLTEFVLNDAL

inhibition, inactive:
O=C(O)CSc1nc2ccccc2n1-c1ccccc1 6.57%
C/C=C/Cn1c(Br)nc2c1c(=O)[nH]c(=O)n2C 6.95%
O=C1c2ccccc2-c2cccc(C(=O)N3CCN(C(=O)c4ccccc4)CC3)c21 2.37%
CC1=C(C(=O)N2CCOCC2)C(c2ccc(Br)cc2)NC(=S)N1c1ccccc1 (stereo not drawn) 1.22%
Nc1nonc1C(=Nc1ccc(Br)cc1)NO -2.77%
COc1ccc(NC(=S)N(Cc2ccc(C)cc2)Cc2ccccn2)cc1 4.2%
COc1ccc(-c2cc(C(F)(F)F)n3nc(C(=O)O)nc3n2)cc1 42.7%
NC(=O)CSc1nccn1Cc1ccc(Cl)cc1 -2.93%
CCN(c1ccc(NC(=O)COC(=O)c2cccs2)cc1)C(C)C 38.8%
O=C(COC(=O)c1cccs1)Nc1ccccc1 4.15%
CNC(=S)N1N=C(c2ccc(C)cc2)CC1c1ccc(Cl)cc1 (stereo not drawn) 5.37%
CCOc1[nH]n(-c2ccccc2)c(=O)c1C=Nc1ccc(F)cc1F 2.5%
CCOC(=O)N1CCN(C(=O)/C(=C/c2cccs2)NC(=O)c2cccs2)CC1 16.7%
O=c1c2c3c(sc2[nH]c(=S)n1Cc1ccco1)CCC3 -4.17%
CCn1c(=S)[nH]c2sc3c(c2c1=O)CCCCC3 3.46%
O=C(COC(=O)c1ccccc1OCc1ccc(Cl)cc1)NC1CC1 -0.6%
Cc1ccc(COc2ccsc2C(=O)O)cc1 -3.31%
O=C(O)c1sccc1OCc1ccccc1 -1.01%
COc1ccc(C(=O)CSc2n[nH]c(-c3ccncc3)n2)cc1[N+](=O)[O-] -7.99%
Cc1c(Br)c(=O)oc2c(Br)c(O)c(O)cc12 45.5%
O=c1cc2c(=O)oc3cc(O)c(O)oc3c2c(O)c1O 33%
Cc1ccc(C)c(NC(=O)CSc2nnc(-c3ccco3)o2)c1 1.4%
Cc1cccc(Nc2nnc(SC/C(O)=C(\C#N)c3nc4ccccc4[nH]3)s2)c1C -9.64%
Cc1cccc(Nc2nnc(SC/C(O)=C(\C#N)c3nc4ccccc4[nH]3)s2)c1 19.5%
COc1ccc(S(=O)(=O)N2CCOC2CNC(=O)C(=O)NCc2cccnc2)cc1C (stereo not drawn) 10.8%
CN(C)Cc1nc2c(c(=O)[nH]1)C(C)(C)Cc1ccccc1-2 -7.27%
CCn1c(=S)[nH]c2c(c1=O)C(C)(C)Cc1ccccc1-2 -1.93%
Cc1ccc(S(=O)(=O)c2nc(C)c3c(n2)CCC3)cc1 -1.17%
CCOC(=O)c1cnc(SCC(=O)Nc2cc(C(F)(F)F)ccc2N2CCOCC2)nc1N -15.2%
CC(=O)/C(C#N)=C1\NC(=O)C(Cc2ccccc2C)S1 (stereo not drawn) 23.4%
CC(=O)/C(C#N)=C1\NC(=O)C(Cc2cc(Cl)ccc2Cl)S1 (stereo not drawn) 45.6%
COCCCn1c(SCc2cc(=O)[nH]c3ccccc23)nnc1-c1ccco1 -2.38%
COCCSc1nnc(NC(=O)C2CC(=O)N(c3ccc(C)cc3)C2)s1 (stereo not drawn) 1.69%
CC(=O)Nc1ccc(S(=O)(=O)Oc2cccc(N3C(=O)C4CC=CCC4C3=O)c2)cc1 (stereo not drawn) 15.9%
O=C1C2CC=CCC2C(=O)N1c1cccc(OS(=O)(=O)c2ccc3ccccc3c2)c1 (stereo not drawn) 6.42%
CCOc1ccc(NC(=S)NNC(=S)Nc2cccc(C(F)(F)F)c2)cc1 -5.94%
O=C(NCc1ccco1)c1cc(-c2ccccn2)nc2ccccc12 6.45%
Cc1ccc(S(=O)(=O)Nc2ccccc2C(=O)OC(C)C(=O)Nc2ccc3ccccc3c2)cc1[N+](=O)[O-] (stereo not drawn) -9.25%
COc1ccc(NC(=S)NNc2ccc([N+](=O)[O-])cc2S(=O)(=O)Nc2ccc(C)cc2C)cc1 4.17%
COc1ccc(NC(=O)c2ccccc2NS(=O)(=O)c2ccc(C)cc2)c([N+](=O)[O-])c1 2.55%
O=C(O)c1ccccc1Nc1ccc(OC(F)F)cc1 18.9%
Cc1ccc(NC(=O)C(C)[n+]2ccccc2)cc1[N+](=O)[O-] (stereo not drawn) -17.4%
CCOC(=O)c1nn(-c2ccc(Br)cc2)cc1C(=O)c1cccc2ccccc12 2.03%
O=C(O)C12CC3CC(C1)CC(n1ncc(NCc4ccco4)c(Cl)c1=O)(C3)C2 1.68%
O=c1c(Cl)c(NCc2ccccc2)cnn1C12CC3CC(CC(C3)C1)C2 -15.7%
O=C(O)Cc1ccc(Nc2cnn(C34CC5CC(CC(CC(=O)O)(C5)C3)C4)c(=O)c2Cl)cc1 23.1%
O=C(O)CC12CC3CC(C1)CC(n1ncc(NCc4ccccc4)c(Cl)c1=O)(C3)C2 8.41%
O=C(O)CC12CC3CC(C1)CC(n1ncc(NCc4ccccc4Cl)c(Cl)c1=O)(C3)C2 23.6%
O=c1c(Cl)c(NCc2ccc(F)cc2)cnn1C12CC3CC(CC(C3)C1)C2 18.3%
O=c1c(Cl)c(NCc2ccc(F)cc2Cl)cnn1C12CC3CC(CC(C3)C1)C2 -15.2%
O=C(O)CC12CC3CC(C1)CC(n1ncc(NCc4ccco4)c(Cl)c1=O)(C3)C2 7.19%
COc1ccccc1N1CCN(C(=O)COc2ccc(Cl)cc2Br)CC1 1.89%
CCOC(=O)C1CCN(C(=O)Nc2ccc(OC(F)(F)F)cc2)CC1 7.03%
O=C(c1cc2cccc([N+](=O)[O-])c2oc1=O)N1CCOCC1 14.7%
CCOC(=O)c1c(C)[nH]c(C)c1C(=O)COC(=O)/C=C/c1cccc(C(F)(F)F)c1 -1.01%
Cc1cc(C)c(OC2(c3ccccc3)OC(=O)c3ccccc32)c(C)c1 (stereo not drawn) -10.6%
Cc1ccccc1/C=N/N=C1/NC(=O)CCS1 23.8%
CN1CCC(=NNC(=O)C(=O)Nc2ccc(F)cc2)CC1 13.2%
